# Key:
# Type in all cases: functional
# [1] = molecular target: Solute carrier family 2, facilitated glucose transporter member 1 (Homo sapiens) (UniProt P11166); test: ST_JUDE_LEISH: Cytotoxicity at 2uM final concentration against transgenic Leishmania Mexicana promastigotes LmGLUT1 that are glucose transport deficient and complemented with the human glucose transporter GLUT1. Activity is measured by DNA content using SYBR green in vitro
# [2] = molecular target: Hexose transporter 1 (Plasmodium falciparum) (UniProt O97467); test: ST_JUDE_LEISH: Cytotoxicity at 2uM final concentration against transgenic Leishmania Mexicana promastigotes LmPfHT that are glucose transport deficient and complemented with the Plasmodium falciparum hexose transporter. Activity is measured by DNA content using SYBR green in vitro
# [3] = molecular target: Glucose transporter (Leishmania mexicana) (UniProt O61059); test: ST_JUDE_LEISH: Cytotoxicity at 2uM final concentration against transgenic Leishmania Mexicana promastigotes LmGT2 that are glucose transport deficient and complemented with the L. Mexicana glucose transporter 2. Activity is measured by DNA content using SYBR green in vitro
# Solute carrier family 2, facilitated glucose transporter member 1 (Homo sapiens), sequence (P11166 whole entry): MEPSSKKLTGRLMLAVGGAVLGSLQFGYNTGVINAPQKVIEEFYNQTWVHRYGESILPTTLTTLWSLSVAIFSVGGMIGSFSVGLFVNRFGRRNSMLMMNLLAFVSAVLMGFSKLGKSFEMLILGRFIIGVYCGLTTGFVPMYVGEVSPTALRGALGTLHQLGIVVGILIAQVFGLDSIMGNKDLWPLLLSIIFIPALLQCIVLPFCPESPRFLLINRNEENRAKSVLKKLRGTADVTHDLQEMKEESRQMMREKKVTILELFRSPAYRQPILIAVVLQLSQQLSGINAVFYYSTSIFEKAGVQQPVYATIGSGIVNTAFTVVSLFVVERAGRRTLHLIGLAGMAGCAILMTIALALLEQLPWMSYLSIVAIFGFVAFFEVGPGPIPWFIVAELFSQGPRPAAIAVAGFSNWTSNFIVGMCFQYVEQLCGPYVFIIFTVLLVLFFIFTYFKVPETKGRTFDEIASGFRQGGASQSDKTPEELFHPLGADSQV
SMILES,inhibition [1],inhibition [2],inhibition [3]
CC(ON1C(N)=NC(N)=NC1(C)C)c1ccccc1 (centres undefined),5.91%,4.22%,6.95%
CCN(CC)CCn1c2ccccc2c2ccc(C(=O)Nc3ccc4sc(C)nc4c3)cc21,13.2%,11.9%,8.05%
CCOC(=O)N/N=C/[C@H](CCc1ccccc1)NC(=O)[C@H](CC(C)C)NC(=O)c1cc2cccc(OC)c2o1,4.25%,5.56%,5.67%
CCN(c1ccc(F)cc1)S(=O)(=O)c1cc(Br)cc2c1N(C(=O)C1CC1)CC2,0.4%,1.32%,3.74%
Cc1c(C)n(C2CCCC2)c2ncnc(OC3CCN(CC(=O)NC4CC4)CC3)c12,9.5%,6.34%,7.75%
CC(=O)Nc1ccc(CN2CCC(NC(=O)c3ccc(-c4cccc(C(F)(F)F)c4)s3)CC2)cc1,0.69%,0.42%,-4.9%
Cc1nc(-c2cccc(C(=O)NC3CCC(CCN4CCc5ccc(-c6cccnc6)cc5CC4)CC3)c2)no1 (centres undefined),11.5%,2.55%,4.24%
Cc1cc(OCC2CCN(c3ccc(C(=O)NC4CC4)cn3)CC2)ccc1F,0.67%,1.45%,-6.22%
CCOc1cc(C)ccc1N(C1CCN(CCCCNC(=O)c2ccc(-c3ccc(C(F)(F)F)cc3)cc2)CC1)S(=O)(=O)c1ccccc1,0.32%,1.25%,-0.57%
FC(F)(F)c1ccc2c(NCCCNc3ccnc4cc(C(F)(F)F)ccc34)ccnc2c1,-2.25%,3.22%,-4.41%
CC(=O)Nc1ccc(OCCCCN(Cc2ccccc2C(F)(F)F)c2ccc(C#N)c(C(F)(F)F)c2)cc1,1.93%,6.69%,7.15%
NS(=O)(=O)c1cccc(N/C=C2\C(=O)Nc3ccc(S(=O)(=O)Cc4c(Cl)cccc4Cl)cc32)c1,4.04%,0.57%,3.06%
Cc1cc(N[C@@H](Cc2ccccc2)C(=O)NCc2cccc(F)c2)nc(NCCOc2ccccc2)n1,4.2%,-1.41%,-0.15%
COc1ccc2nccc([C@@H](O)CN3CCC(NC(=O)C(=Cc4ccc(C#N)cc4)c4ccc(-c5ccccc5)cc4)CC3)c2c1,1.28%,0.19%,-0.89%
CCOc1ccc(-n2nc3c(Cl)nnc(-c4ccccc4)c3c2-c2ccccc2)cc1,4.48%,6.02%,0.01%
Cc1nc(-c2ccccc2)nc(N2CCN(C(=O)c3ccco3)CC2)c1Cc1ccccc1F,7.73%,9.03%,7.76%
CN1CCN=C1c1ccc(NC(=O)Nc2ccc(C3=NCCN3C)cc2)cc1,13%,7.37%,5.87%
COc1ccc(-c2cc(NCc3ccc(-n4ccnc4)cc3)nc(Nc3ccccc3)n2)cc1,2.37%,0.85%,1.83%
O=C(/C=C/c1ccc(Cl)c(Cl)c1)NCCCCCN1CCC(NC(=O)Nc2ccc(OC(F)F)cc2)CC1,-1.59%,-0.5%,5.2%

SMILES,inhibition [1],inhibition [2],inhibition [3]
Cc1cc(N[C@@H](Cc2ccccc2)C(=O)NCCOc2ccccc2)nc(NCCOc2ccccc2)n1,1.88%,0.27%,2.71%
CC(=O)NCCNc1nccc(N2CCc3ncnc(Nc4ccc(OCc5cccc(F)c5)c(Cl)c4)c3C2)n1,0.07%,-2.13%,-2.74%
CCCNCc1ccc(-c2ccc(CN(CCOC)C(=O)c3cnc(C)cn3)cc2)nc1,-0.38%,0.25%,0.24%
CN(Cc1cccc(F)c1)C1CCN(c2cc(NC(=O)c3ccc(F)cc3)ccn2)CC1,6.99%,6.01%,6.94%
O=C1NC(C(=O)Nc2ccccc2)C(c2ccccc2)S1 (centres undefined),-0.88%,-1.96%,-0.52%
O=C(NCCCN1CCN(c2cccc(Cl)c2)CC1)c1ccc(-c2nc3cc(Cl)c(Cl)cc3[nH]2)c(F)c1,3.57%,1.4%,1.68%
O=S(=O)(Nc1ccc(CCN2CCC(N3CCCCC3)CC2)cc1)c1ccc(Cl)cc1,1.32%,2.6%,2.94%
O=C(Nc1ccc(Cl)c(Cl)c1)N(Cc1ccccc1Br)C1CCNCC1,0.5%,3.45%,0.68%
O=C(Nc1cccc(F)c1)N(Cc1ccc(-c2ccc(CN3CCNCC3)cc2)cc1)C1CCN(Cc2ccccc2)CC1,-0.04%,-0.99%,-1.59%
CC(=O)Nc1ccc(CNCCc2ccc(NC(=O)c3cc(Cl)cc(Cl)c3)cc2)cc1,-0.73%,0.23%,-1.09%
COc1cccc(C(C)(C)NC[C@@H](O)[C@H](Cc2ccccc2)NC(=O)c2cc(C3CCCC3)cc(N3CCCCS3(=O)=O)c2F)c1,0.16%,2.15%,1.09%
O=[N+]([O-])c1cccc(NC(=S)N2CCCN(Cc3ccc(F)cc3F)CC2)c1,0.91%,1%,0.66%
CN1CCN(Cc2cccc(Nc3nccc(Nc4ccc(Oc5ccccc5)cc4)n3)c2)CC1,1.89%,7.05%,5.8%
CCCNC(=O)c1cncc(-c2ccc(CNCCCc3ccccc3)cc2)c1,1.92%,1.6%,0.59%
Cc1ccc(Nc2nc(N/N=C/c3cccc([N+](=O)[O-])c3)nc(Nc3ccccc3)n2)c(C)c1,2.34%,1.33%,-0.87%
O=C(Nc1ccc(-n2ccc(C(F)(F)F)n2)cc1)c1cccs1,0.18%,0.85%,0.42%
COc1cc2ccccc2cc1CNCCCCCCNCc1cc2ccccc2cc1OC,5.18%,6.05%,5.15%
Cc1ccccc1CCNC(=O)c1ccc(N2CCN(c3ccncc3)CC2)nc1,3.94%,1.96%,0.46%
NC(=O)c1cnc2cc(-c3ccncc3)cc(Nc3ccc(NC(=O)C4CCCCC4)cc3)c2c1,2.17%,2.89%,1.29%

# From ChEMBL document CHEMBL3433997, “St. Jude Leishmania screening dataset” (2016)
